MARV entry inh – blocks Marburg virus binding to or entry into cells; Potency, µM (top dose mostly 37.8 µM), hits mostly inhibitors; Marburg virus pseudotyped entry inhibition, cell reporter; 1.8% of 300,000 active; calls by dose curve; tested in HEK293 cells
CHX counter – counter-screen hit for Shiga toxin inhibitors, cycloheximide. 12% of 300,000 active. cell reporter, cycloheximide protein synthesis inhibition counterscreen. AID 2314. max response, %; in the data active = max response mostly above about 13%, no sharp cut-off; inactive = mostly below about 14%; note: read at 38.3 µM for the half of the compounds with a filed dose
Pf growth 96h – inhibits malaria parasite growth, 96 h. P. falciparum luciferase reporter growth, 96 h. Potency, µM (titrated, usually from 28.7 µM), usual class: inhibitors. 6.9% of 320,000 active. AID 504834
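Infected RBCs, 2% Hct / 0.05% parasitemia final; luciferase-reporter P. falciparum; cpd 96 h, 37 C, 5% CO2; luciferase detection reagent; luminescence.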
Shiga toxin inh – inhibitors of Shiga toxin in Vero cells. Vero cells, Shiga toxin protein synthesis inhibition reporter. inhibition, % at 38.7 µM. AID 2315. 9.2% of 290,000 active; in the data active = inhibition mostly above about 28%, no sharp cut-off; inactive = mostly below about 43%
LASV entry inh – inhibitors of Lassa virus binding or cell entry. Lassa virus pseudotype entry inhibition, cell reporter. Potency, µM (titrated, usually from 37.9 µM), actives largely listed as inhibitors. 1.2% of 300,000 active. AID 540256; calls by dose curve; tested in HEK293 cells; note: nearly all actives have a fitted effect of over 50% in size
Pf growth 48h – P. falciparum growth inhibition at 48 hours (one generation). 5.9% of 310,000 active. AID 504832. P. falciparum luciferase growth in erythrocytes, 48 h. Potency, µM (highest dose often 28.7 µM), usual class: inhibitors
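Cell-based growth assay: transgenic P. falciparum expressing firefly luciferase, cultured in red cells within RPMI 1640 containing 0.5% w/v Albumax, 24 mM bicarbonate and gentamycin. A drop in luciferase activity indicates inhibition.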
A number is an active result. A selection: hits, their analogues and other compounds. The true share with any hit is near 19%. Unless noted, calls come from the whole dose curve; as a rule, active = well fitted inhibition curve with a large enough effect; inconclusive = small, poorly fitted or top-dose-only effect, or another doubt; inactive = no such curve, though single readings can be large or run the other way.

Screening O=P(CCC(F)(F)F)(CCC(F)(F)F)CCC(F)(F)F returned MARV entry inh inactive, CHX counter inactive, Pf growth 96h inactive, Shiga toxin inh inactive and LASV entry inh inactive.
Screening CC(NC(=O)CN1C(=O)NC(Cc2ccccc2)(Cc2ccccc2)C1=O)C12CC3CC(CC(C3)C1)C2 (stereo unspecified) returned MARV entry inh inconclusive, CHX counter inactive, Pf growth 96h 12µM, Shiga toxin inh inactive and LASV entry inh inconclusive.
Screening OCC1(CCOc2ccccc2)CCN(Cc2cn[nH]c2-c2ccc(F)cc2)CC1 returned MARV entry inh 4µM, CHX counter inactive, Pf growth 96h inconclusive, Shiga toxin inh inactive, LASV entry inh inactive and Pf growth 48h inconclusive.
C#CC[N+](C)(C)CC#Cc1ccc(C)cc1 was read as CHX counter inactive, Pf growth 96h inconclusive, Shiga toxin inh inactive and Pf growth 48h 1.9µM.
CCOC(=O)c1cc2n(n1)C(C(F)(F)F)CC(C)N2 (stereo unspecified) was read as MARV entry inh inactive, CHX counter 12, Shiga toxin inh inactive, LASV entry inh inactive and Pf growth 48h inactive.
`CCOc1ccc(-c2nnc(-c3ccc(OC)cc3)o2)cc1` gave MARV entry inh inconclusive, CHX counter inactive, Pf growth 96h inactive, Shiga toxin inh inactive, LASV entry inh inactive and Pf growth 48h inactive.
Screening Cc1cccc(OCC(=O)NCC(=O)N/N=C/c2cccnc2)c1 returned MARV entry inh inactive, CHX counter inactive, Pf growth 96h inactive, Shiga toxin inh inactive, LASV entry inh inactive and Pf growth 48h inactive.
`CN1CC=C2C(C#N)=C(N)C(C#N)(C#N)[C@H](c3cccs3)[C@H]2C1` gave MARV entry inh inactive, CHX counter inactive, Pf growth 96h inactive, Shiga toxin inh inactive, LASV entry inh inactive and Pf growth 48h inactive.
Screening CC1CN=C(NCc2ccccc2Cl)S1 (stereo unspecified) returned CHX counter 24.6, Pf growth 96h inconclusive, Shiga toxin inh 41.8 and Pf growth 48h inconclusive.
Screening O=C(Nc1cccc(-c2csc(Nc3cccc(C(F)(F)F)c3)n2)c1)c1cc([N+](=O)[O-])cc(C(F)(F)F)c1 returned CHX counter inactive, Pf growth 96h inconclusive, Shiga toxin inh inactive and Pf growth 48h inconclusive.
CS(=O)(=O)N1N=C(c2ccccc2)CC1c1ccc2nccnc2c1 (stereo unspecified) was read as MARV entry inh inactive, CHX counter inactive, Pf growth 96h inactive, Shiga toxin inh 63, LASV entry inh inactive and Pf growth 48h inactive.
For COc1cccc(/C=C2\CCc3ccccc3C2=O)c1 the results were CHX counter 43.5, Pf growth 96h inactive, Shiga toxin inh 60.0 and Pf growth 48h inactive.

Screening results (PubChem BioAssay)
